From PubChem BioAssay
The full list was thinned out, with hits kept by preference.
Marburg entry inh: qHTS for inhibitors of binding or entry into cells for Marburg Virus; Marburg virus pseudotyped entry inhibition, cell reporter; Potency, µM (titrated, usually from 37.8 µM), without a hit: top-dose activity change, negative = inhibition, hits mostly inhibitors; AID 540276, 2011; actives 1.8% (n = 300,000); calls by dose curve; tested in HEK293 cells; also: potency is read from the fitted curve at half-maximal effect; % is scaled to controls: 0 for no effect and ±100 for the full control effect
Cycloheximide cs: Cycloheximide Counterscreen for Small Molecule Inhibitors of Shiga Toxin; cell reporter, cycloheximide protein synthesis inhibition counterscreen; max response, %; actives 12% (n = 300,000); AID 2314, 2010; in the data active = max response mostly above about 13%, no sharp cut-off; inactive = mostly below about 14%; also: read at 38.3 µM for the half of the compounds with a filed dose; 0% is about no effect
AMA1 RON2 block: qHTS for Inhibitors of AMA1-RON; Towards Development of Antimalarial Drug Lead: Primary Screen; Plasmodium falciparum AMA1 (3D7) - RON2 peptide interaction; AlphaScreen AMA1-biotinylated RON2 peptide binding; Potency, µM (highest dose often 58.2 µM), for the others: top-dose activity change, negative = inhibition, hits mostly inhibitors; actives 0.2% (n = 360,000); AID 720542, 2013; active = well fitted inhibition curve with a large enough effect; inconclusive = small, poorly fitted or top-dose-only effect; inactive = no such curve, though single readings can be large or run the other way;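 also: potency is read from the fitted curve at half-maximal effect; 0% = vehicle wells and -100% = peptide control; nearly all actives have a fitted effect of over 45% in size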
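AMA1 (3D7) with his tag at 25 nM final met compounds first, then biotinylated RON2 peptide at 25 nM; detection used donor plus acceptor beads, 10 µg/mL apiece, read by AlphaScreen after 30 min at room temperature.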
Shiga inhibitor: A qHTS for Small Molecule Inhibitors of Shiga Toxin; Vero cells, Shiga toxin protein synthesis inhibition reporter; inhibition, % at 38.7 µM; actives 9.2% (n = 290,000); AID 2315, 2010; in the data active = inhibition mostly above about 28%, no sharp cut-off; inactive = mostly below about 43%; also: 0% is about no effect
Lassa entry inh: qHTS for Inhibitors of binding or entry into cells for Lassa Virus; Lassa virus pseudotype entry inhibition, cell reporter; Potency, µM (titrated, usually from 37.9 µM), for inactives: at the top dose activity change, negative = inhibition, actives largely listed as inhibitors; actives 1.2% (n = 300,000); calls by dose curve; tested in HEK293 cells; also: potency is read from the fitted curve at half-maximal effect; % is scaled to controls: 0 for no effect and ±100 for the full control effect; nearly all actives have a fitted effect of over 50% in size
The depositor's hits bear a star; ? = inconclusive; · = not tested or not shown; [ ] = remark or other dose.

SMILES | Marburg entry inh | Cycloheximide cs | AMA1 RON2 block | Shiga inhibitor | Lassa entry inh
CCOC(=O)c1cnn(-c2cccc(Cl)c2)c1C1CCN(C(=O)OC(C)(C)C)CC1 | 6%[46.1 µM] | · | · | · | ?
O=C(OCc1cn([C@H]2CN(CC3CCCCC3)[C@@H](c3ccc(Cl)cc3)C[C@H]2O)nn1)c1ccccc1 | 14µM* | · | · | · | ·
Cn1c(C(=O)Nc2ccccc2)cc2sccc21 | 19% | 26* | -24% | 50 | ?
Cc1nc(Cl)sc1C(=O)Nc1cccc(Cl)c1 | · | 31* | 18% | · | ·
Cc1ccc(C2(c3ccccc3)NC(=O)N(CC(=O)N(C)C3CCS(=O)(=O)C3)C2=O)cc1C (stereo not given) | · | · | -7% | · | ·
Cc1ccc(-n2c(C)cc(C(=O)CN3CCOCC3)c2C)cc1C | -38% | 21 | -13% | 32 | ?
CCOc1ccc(C(=O)NC2=NCCS2)cc1 | · | 27* | · | 83* | ·
O=S(=O)(c1ccc(Cl)cc1)N1CCN(S(=O)(=O)c2ccc3c(c2)OCCO3)CC1 | · | -8 | · | -7 | ·
NC(=O)N/N=C/c1ccc(N2CCOCC2)s1 | -5% | -1 | 22% | -3 | ?
COc1ccc(-c2nnc(OC)c3ccccc23)cc1 | · | -3 | -4% | -6 | ·
O=C(COC(=O)/C=C/c1ccccc1)Nc1cccnc1Cl | 4%[46.1 µM] | · | -4% | · | -1%
CCOC(=O)N1CCN(C(=S)Nc2ccc(C)cc2)CC1 | ? | -1 | 5% | 28 | -2%
COCCNC(=O)Cn1c(=O)c2cccn2c2ccc(F)cc21 | · | · | · | · | -37%[46.1 µM]
O=C(Cn1c(=O)n(-c2ccccc2)c(=O)c2c3c(sc21)CCCC3)Nc1cccc(F)c1 | 11%[46.1 µM] | · | · | · | 4%[46.1 µM]
Cc1ccccc1CSc1nc(-c2cccc(F)c2)nc2c1Cc1c(CO)cnc(C)c1O2 | · | · | · | · | 16%[46.1 µM]
CC1CC(OP(O)(=S)c2ccc(N(C)C)cc2NC(=O)c2cccs2)CC(C)(C)C1 (stereo not given) | 0%[46.1 µM] | 31* | ? | 32 | 16%[46.1 µM]
C=CCn1cccc(C(=O)Nc2ccc(SC)cc2)c1=O | · | 53* | -15% | 93* | ·
CC(C)c1ccc(NC(=O)c2cc(S(=O)(=O)N3CCCCC3)cn2C)cc1 | · | · | · | · | 5%[46.1 µM]
Cc1csc(NC(=O)c2ccccc2[N+](=O)[O-])n1 | 9% | -5 | -5% | -18 | -3%
O=C1c2ccccc2NC(c2ccco2)N1/N=C/c1ccco1 (stereo not given) | 0% | 32* | 3% | 71 | -3%[46.1 µM]
CCC(=O)Nc1cc(C(=O)OCC(=O)c2ccccc2Cl)ccc1C | 21% | 45* | -3% | 106* | 8%
CCOC(=O)c1sc(NC(C)=O)cc1C | · | 1 | 26% | 35 | ·
COc1ccc(N2C(=O)c3ccc(NC(C)=O)cc3C2=O)cc1 | 1% | 8 | -8% | -6 | 5%
CSc1ccccc1C(=O)N1CCc2ccc(NC(=O)c3ccccn3)cc2C1 | · | · | -2% | · | ·
CCC(CC)COC(=O)C(C#N)c1nc2ccccc2nc1N1CCN(CC)CC1 (stereo not given) | 5.2µM* | 1 | -4% | -30 | ?
SMILES | Marburg entry inh | Cycloheximide cs | AMA1 RON2 block | Shiga inhibitor | Lassa entry inh
CC1Cc2cc(/C(O)=C3/C(=O)C(=O)N(CCN4CCOCC4)C3c3cccc(O)c3)ccc2O1 (stereo not given) | 12% | 62* | 34% | 91* | 7%
COc1ccc(C(C)(O)c2nc(-c3cccc(O)c3)cs2)cc1 (stereo not given) | · | · | -5% | · | ·
CSc1ccccc1OCc1cc(C(=O)N(C)C2CCCc3ccccc32)no1 (stereo not given) | · | 35 | 2% | 50* | ·
Cc1nc(NC(=O)CSc2nnnn2C)sc1C | 17% | 40* | 6% | 71* | 12%
C/C(=C\C(=S)Nc1ccccc1)Nc1cccc2ccccc12 | ? | 41* | -9% | 68* | -16%
CSc1ccccc1NC(=O)COc1ccc(Cl)cc1C | 17% | 40* | 29% | 48* | 15%
CCOC(=O)N1CCN(C(=O)c2cc(COc3ccc(OC)cc3Cl)on2)CC1 | ? | 70* | -13% | 105* | ?
Cc1ccc(-n2ncc3c(N(C)Cc4ccccc4)ncnc32)cc1 | · | · | · | · | 1%[46.1 µM]
COc1ncnc2c1ncn2CCCN(C)CCc1ccccn1 | · | · | 16% | · | ·
